Reference: the supplement of paper PMC6555819

Experiments:
Assay in all cases: PBM binding z-score (relative to random genomic background probes); higher = stronger binding; sequences stand for … in GC…GCGATTGACAGCGTAGAATGAAGG
[1] = test system: FXR:RXRa (NR concentration 270 nM, RXRa partner concentration 90 nM)
Procedure, shortened: (§1)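 Ligand-free nuclear receptor dimers were bound for 1 h to custom Agilent 4×180K protein-binding microarrays. Detection used antibodies against each partner (one per run). Binding z-scores rest on regression-normalized fluorescence, with random background probes as the reference.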

[2] = test system: LXRa:RXRa (NR concentration 270 nM, RXRa partner concentration 90 nM)
Procedure, shortened: as §1

[3] = test system: LXRa homodimer (NR concentration 270 nM)
Procedure, shortened: as §1

[4] = test system: LXRb:RXRa (NR concentration 270 nM, RXRa partner concentration 90 nM)
Procedure, shortened: as §1

[5] = test system: LXRb homodimer (NR concentration 270 nM)
Procedure, shortened: as §1

[6] = test system: PPARa:RXRa (NR concentration 270 nM, RXRa partner concentration 90 nM)
Procedure, shortened: as §1

[7] = test system: PPARg:RXRa (NR concentration 180 nM, RXRa partner concentration 90 nM)
Procedure, shortened: as §1

[8] = test system: PPARg:RXRa 270nM:90nM, anti-RXR (NR concentration 270 nM, RXRa partner concentration 90 nM)
Procedure, shortened: as §1

[9] = test system: PPARg:RXRa 30nM:10nM, anti-RXR (NR concentration 30 nM, RXRa partner concentration 10 nM)
Procedure, shortened: as §1

[10] = test system: PPARg:RXRa 90nM:30nM, anti-RXR (NR concentration 90 nM, RXRa partner concentration 30 nM)
Procedure, shortened: as §1

Sequence	PBM binding z-score [1]	PBM binding z-score [2]	PBM binding z-score [3]	PBM binding z-score [4]	PBM binding z-score [5]	PBM binding z-score [6]	PBM binding z-score [7]	PBM binding z-score [8]	PBM binding z-score [9]	PBM binding z-score [10]
TCTCGGAGGACACGAAGGTCAGAGCCTTCCAGAG	1.54	1.56	-0.0178	1.35	-0.905	2.1	0.565	1.76	2.02	1.7
TCAGACAGGGGAAGGTAACTCAGGTACGCAGTCG	0.82	1.65	0.166	1.3	0.859	0.994	0.622	2.06	3.77	2.68
GGAACGAGGGGATTCGAGTTGATAGCATGGCGAT	-0.431	-0.53	-0.577	-0.641	-0.654	-0.413	0.315	-0.471	-0.474	-0.523
ATATGTAGGTTAGCTGGGGTCGTTCAGACTAGGC	1.41	3.09	0.399	2.71	0.5	3.82	3.96	3.57	1.33	2.73
AGAATGAGGTTATTAAGATCATGGAATTGCGGTC	1.63	1.62	0.0389	1.29	-0.00587	2.75	1.91	2.37	0.464	1.49
TTAATGAGGTTAAAGATCAGGGAACGTGGCGTCG	3.44	3.14	0.612	2.28	0.716	5.01	6.53	7.02	6.34	7.88
ATCTGTAGGTTAGCTGGGGTCATTCAGACTAGGC	3.92	6.12	3.25	4.61	1.64	4.22	2.15	3.26	0.98	2.02
CAAACTAGGTCTCAGAGGTCAAAGTCCGTGCGTA	4.78	5.2	5.13	4.97	1.8	5.18	4.67	5.17	2.69	4.41
CCTTACGGTTCACTCCAGGTTATAGCATCGGAGT	2.82	6.46	2.54	3.58	0.998	2.21	0.562	0.77	0.224	0.483
AGAACGGGGGCACGCTGAGTTGATAGCAGAGTAG	2.62	2.67	0.116	4.87	6.59	4.42	4.48	4.86	2.39	4.05
TCATATAGGTAAAAGCTAGGTGAAAGTCCGATCT	0.543	0.688	-0.0379	0.557	-0.187	1.69	1	2.74	4	3.37
GCTATTAGTTAAAAGGGCAACCGAATGATTCTCG	0.183	0.439	0.409	0.624	-0.5	2.02	1.84	3.45	1.77	3.13
CGTCCAAGGTCAGCAGCTCAGTGAAAGCGACGTG	5.06	3.06	-0.124	2.14	-0.454	4	1.68	2.61	0.139	1.47
GCGACTCGGGCATCAGCAGGTTACCATAACTTAA	-0.428	-0.386	-0.511	-0.334	-1.48	0.263	0.266	-0.256	-0.629	-0.12
CGTCCAAGGTCAGAGAGGTCAGCGAATGCCGAGT	6.38	5.44	3.27	4.32	0.249	5.09	4	4.67	0.981	3.07
ATATGTAGGTTACATCCGGATCATTCAGGCTATG	0.642	3.17	0.493	1.65	0.498	3.35	5.19	4.14	1.64	3.4
TAGCCTAGGTCAGATTGGGCCAGTATACGCTATA	2.65	1.25	-0.472	0.995	-0.0361	1.43	0.564	0.735	-0.437	-0.114
ACAGACAGGTGAGTGAAGGTAACGCAGCTGGACG	0.617	0.126	-0.468	-0.215	-0.518	0.197	0.826	0.162	-0.109	0.232
ATAACGAGGGCAATGAGTTGATAGCACGGGTGGC	0.269	0.688	-0.402	0.00885	0.11	1.23	1.8	1.31	0.221	0.999
CTCGAAAGGTCGGTTGAGTTGAGTATACGGATAA	2.22	1.48	0.18	1.5	-0.0298	2.27	0.295	0.792	0.314	0.857
CCTGCTAAGTCATGGTCAGCTAATCTACAGTATG	-0.197	-0.105	-0.185	-0.137	-0.307	-0.22	-0.135	-0.368	-0.358	-0.204
TCATATAGGTAAATGCTAGGGGAAAGTCCGATCT	0.958	0.949	0.455	0.865	0.134	1.21	0.788	2.13	3.88	3.25

Sequence	PBM binding z-score [1]	PBM binding z-score [2]	PBM binding z-score [3]	PBM binding z-score [4]	PBM binding z-score [5]	PBM binding z-score [6]	PBM binding z-score [7]	PBM binding z-score [8]	PBM binding z-score [9]	PBM binding z-score [10]
AGAACGAGGGCAATGAGATGATAGCACGGGTGGC	0.277	0.121	-0.31	-0.282	-0.486	1.02	1.58	0.593	0.201	0.528
CAAACTAGGTCACCGGAAGGTCTAAGTCCGCATG	3.99	3.38	0.494	2.73	0.609	5.3	8.5	7.22	4.98	6.82
TCATGTAGATCAAGCAGGTTAAGAAAGCCTGAGT	0.865	0.684	-0.0467	0.774	-0.523	0.929	-0.116	1.74	3.28	2.36
CATACAGGGTCAGCCAGGCCAGAGTAGGGACGGC	4.87	3.33	-0.255	2.24	0.282	4.45	3.65	3.21	0.666	2.01
TCTAGTTGTTCAAAGGTCACACACTCGAAATGCG	5.39	5.85	4.39	5.41	1.92	5.76	7.52	7.68	6.77	8.74
TAGCCTAGGTGATTCAGGGGCCAGTATAGAAAGC	-0.423	-0.634	-0.348	-0.094	-0.239	0.0128	0.0919	-0.199	-0.433	0.0704
ATCTCTAGGTAAAAGTTGAGTGAATCCCGAGGAT	0.0929	0.162	0.126	-0.0605	0.531	2.84	4.94	6.21	5.21	6.22
ATACCAAGGTGATCGTGAGGTAGTTGATACTAAC	0.206	-0.121	-0.314	-0.148	-0.349	0.00448	0.267	-0.218	-0.0247	-0.173
CGTCCAAGGTCAAAGGTCAGTGAGGAGATGACGG	8.06	7.01	4.05	6.21	1.86	7.08	10.8	8.98	8.09	9.57
TCATATAGGTAAAAGGTTAAAGTCGGTGTGGTAA	3.06	3.43	1.29	3.39	0.553	5.77	10.2	8.8	9.29	9.7
TCTCGGAGGACGCGAAAGGTCAGAGCTCGACATC	2.41	3.21	1.27	2.37	-0.501	3.2	1.67	3.46	2.47	3.21
TGAATGAGGTTGAAGATCAGGGAACGTGGCGTCG	0.0849	0.195	-0.576	-0.271	0.232	0.989	1.11	2.33	0.813	1.97
CGGCCAAGGTCAATGCTAGGTCAGTGAAAGCATT	6.95	5.47	1.75	4.08	0.00864	5.19	4.4	4.78	1.47	3.21
ACTATTAGTTGTCTTAGGGCAACCGATACGACGC	0.119	0.0228	0.27	0.0317	0.936	-0.245	0.651	0.232	0.276	0.044
CGTCCAAAGTCAATGCTAGGTCAGTGAAAGCATT	0.216	0.789	0.816	0.482	-0.125	0.696	-0.177	-0.216	-0.538	-0.284
CCGAATGGGGCAAGGTTACCATAACGCACAGCCA	0.248	0.895	-0.0673	0.899	-0.855	1.48	1.51	1.71	0.272	1.08
TCATATCGGTAAACAGGTGAAAGTCCGTAAGTTA	0.957	0.857	0.341	0.799	0.0218	1.89	1.04	2.91	4.03	3.5
CCGAGTAGGTTATGGGGAATTCAGGCAACGGTGA	0.109	0.544	0.111	0.918	0.311	1.23	1.46	2.43	0.671	1.48
TCTCGGAGGATACGAAAGGTCAGAGCTCGACATC	2.69	4.17	2.95	3.22	-0.148	3.68	1.75	3.37	2.63	3.04
GCGACTGGGGCATCGGCAGGTTACCATAACTTAA	0.0165	-0.138	-0.214	0.589	-0.797	1.06	0.979	1.1	-0.324	0.563
TCTTGTAGATCAAAGGTTAAGCAAGCCGAAGCCT	1.32	2.21	0.224	2.12	-0.28	5.08	8.51	8.42	9.42	9.87
TCTTGTGGATCAACAGGAGGTTAAGAAAGATCGA	0.0119	1.31	-0.115	0.808	-0.625	1.19	0.00768	1.18	2.49	1.87
